# HP1b binding inh = HP1-beta chromodomain-methylated histone interaction inhibition. AlphaScreen HP1-beta / biotin-H3K9me3 peptide binding. AID 540317. Potency, µM (top dose mostly 114 µM), actives largely listed as inhibitors. 390,000 compounds, 0.56% hits; note: nearly all actives have a fitted effect of over 70% in size
#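 HP1-beta protein (50 nM final) preincubated 30 min at room temperature with biotinylated H3(1-18)K9me3 peptide (50 nM) in PBS pH 7.4, 0.01% Tween-20, then compound added for 30 min. AlphaScreen streptavidin donor/nickel chelate acceptor beads (10 ug/mL final), 30 min dark, luminescence read.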
# JMJD2A Tudor = inhibitors of human JMJD2A Tudor domain; O75164; AID 504339; AlphaScreen JMJD2A-Tudor / H3K4me3 peptide binding; 390,000 compounds, 4.4% hits; Potency, µM (doses to about 114 µM), usual class: inhibitors; note: nearly all actives have a fitted effect of over 50% in size
# PLK1 PBD inh = blocks phosphopeptide binding to human PLK1 polo-box domain; Potency, µM, hits mostly inhibitors; P53350; Plk1 PBD binding of FITC phosphopeptide, fluorescence polarization; 360,000 compounds, 2.8% hits; note: series mostly up to about 57 µM; nearly all actives have a fitted effect of over 65% in size
# BAZ2B inh = inhibitors of human BAZ2B bromodomain. AlphaScreen BAZ2B-H3K14Ac peptide displacement. Potency, µM (doses to about 114 µM), hits mostly inhibitors. 360,000 compounds, 4.4% hits. Q9UIF8; note: nearly all actives have a fitted effect of over 60% in size
#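 Compounds, titrated to a top concentration of 110 uM, were incubated 30 min at room temperature with preformed BAZ2B/acetyl-K14 H3 peptide complex (50 nM each). Proximity signal was measured by AlphaScreen after 20 min with beads.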
# PI5P4K alpha inh = PI5P4K alpha (human) kinase inhibition | P48426 | PI5P4Kalpha enzyme, ADP-Glo luminescence, 60 min; hits give low values | max response, % | 330,000 compounds, 1.2% hits | AID 652105; active = max response of -50% or lower; inconclusive = between -30% and -50%; inactive = -30% or higher; note: value at the top dose of about 77 µM
# Target sequence (P48426 whole entry, looked up): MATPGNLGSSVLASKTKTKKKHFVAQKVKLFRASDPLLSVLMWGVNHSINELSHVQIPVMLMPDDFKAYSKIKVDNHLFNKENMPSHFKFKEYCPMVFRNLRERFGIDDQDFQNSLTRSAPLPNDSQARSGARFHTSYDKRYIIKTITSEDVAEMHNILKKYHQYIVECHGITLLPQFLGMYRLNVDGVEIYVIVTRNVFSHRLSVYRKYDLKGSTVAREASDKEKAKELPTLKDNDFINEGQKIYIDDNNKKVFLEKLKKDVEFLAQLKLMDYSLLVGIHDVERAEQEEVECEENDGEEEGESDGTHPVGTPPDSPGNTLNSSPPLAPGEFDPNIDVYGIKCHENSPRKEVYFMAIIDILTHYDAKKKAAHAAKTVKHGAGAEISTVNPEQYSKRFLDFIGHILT
#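 Luminescence from ADP-Glo served as readout of PI5P4Kalpha activity in a qHTS format. Reaction: enzyme, substrate, compound, ATP at 5 microM final, 60 min at RT.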
# G9a block = blocks human histone lysine methyltransferase G9a | Q96KQ7 | Potency, µM (doses to about 102 µM), most hits filed as inhibitors | G9a H3K9 monomethylation, AlphaScreen, 2 h | 350,000 compounds, 8.8% hits; note: nearly all actives have a fitted effect of over 75% in size
# Target sequence (Q96KQ7 913-1193 limits assumed): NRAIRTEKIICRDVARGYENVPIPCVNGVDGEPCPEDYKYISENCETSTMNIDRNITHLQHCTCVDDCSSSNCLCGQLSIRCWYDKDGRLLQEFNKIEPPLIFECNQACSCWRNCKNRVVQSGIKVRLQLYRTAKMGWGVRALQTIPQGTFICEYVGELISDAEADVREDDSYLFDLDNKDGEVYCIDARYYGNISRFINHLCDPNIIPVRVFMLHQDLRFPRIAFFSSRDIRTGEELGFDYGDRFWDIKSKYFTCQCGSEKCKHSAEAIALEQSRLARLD
#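 Methyltransferase reactions run at room temperature for 2 h (20 nM enzyme, 500 nM biotin-H3K9 peptide, 20 uM SAM) after a 15 min compound preincubation; product detected by AlphaScreen beads and anti-H3K9me1 antibody.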
# A number is an active result; i = inactive; ? = inconclusive; nt = no result shown; [ ] = another dose, or the depositor's remark. A selection: hits, their analogues and other compounds. The true share with any hit is near 12%. Unless noted, calls come from the whole dose curve; as a rule, active = well fitted curve in the direction sought with a large enough effect; inconclusive = small, poorly fitted or top-dose-only effect, or another doubt; inactive = no such curve, though single readings can be large; an effect the other way counts as inactive or inconclusive.
SMILES,HP1b binding inh,JMJD2A Tudor,PLK1 PBD inh,BAZ2B inh,PI5P4K alpha inh,G9a block
CN(Cc1ccccc1)C(=O)c1cccc(NC(=O)Cc2ccc(NC(=O)C3CCCN(C(=O)c4ccccc4)C3)cc2)c1 (stereo not drawn),i,i,i,nt,i,nt
CC1(C)NC(=O)N(CC(=O)OCC(=O)NC(=O)c2ccccc2)C1=O,i,i,i,i,i,39.8µM
COc1ccc2nc(N3CCN(C(=O)c4ccco4)CC3)sc2c1,i,i,nt,i,nt,i
CSc1ncnc2c1ncn2CCCN(C)Cc1ccco1,nt,nt,i,nt,i,nt
Cc1ccc(-n2ncc3c2CCCC3NC(=O)CCc2cnccn2)cc1C (stereo not drawn),i,i,i,i,i,nt
COC(=O)N(C)C[C@@H]1OCc2cnnn2CCCC(=O)N([C@H](C)CO)C[C@@H]1C,nt,nt,i,nt,i,nt
CC1CCCN(C(=O)COC(=O)CNS(=O)(=O)c2ccc3ccccc3c2)C1 (stereo not drawn),i,i,i,i,i,7.1µM
Cc1ccc(NS(=O)(=O)c2cc(C(=O)Nc3cccnc3)ccc2C)cc1,i,?,i,i,i,79µM
Cc1csc(NC(=O)c2ccc(C)c([N+](=O)[O-])c2)n1,i,i,i,?,i,10µM
CCc1ccc(NC(=O)CCCc2nnc3n(C(C)CC)c(=O)c4sccc4n23)cc1 (stereo not drawn),i,i,nt,?,nt,i
O=C(COc1ccc(F)cc1)N/N=C/c1cccc2cccnc12,i,89µM,i,nt,i,nt
Cc1oc2ncn(CC(C)C)c(=O)c2c1C(=O)N1CCN(c2ccc(F)cc2)CC1,i,i,nt,i,nt,i
Cc1ccc(Cl)c(OCC(=O)Nc2ccccc2N2CCCCC2)c1,i,i,i,i,i,i
CCOc1ccc2nc(SCC(=O)NCc3ccc(OC)cc3)[nH]c2c1,i,i,i,i,i,i
CCOc1ccc(S(=O)(=O)N2CCN(c3nc(-c4ccccc4)nc4ccccc34)CC2)cc1,i,i,nt,nt,nt,nt
CCCCN(Cc1cc2ccccc2[nH]c1=O)C(=O)c1cccc(Cl)c1,i,i,nt,i,nt,i
COc1cc(C)ccc1OCCOc1c(Cl)cc(Cl)cc1Cl,i,i,i,i,i,i
COc1ccc(N2CCN(C(=O)CSc3nc4c(c(=O)n(C)c(=O)n4C)n3C(C)C)CC2)cc1,i,i,i,i,nt,50.1µM
CCN(CCCNc1ncnc2nc[nH]c12)c1cccc(C)c1,i,40µM,i,50µM,i,18µM
Cc1ccc(-n2nc3c(N4CCCC(C(=O)NCc5ccccc5C)C4)nnc(C)c3c2C)cc1 (stereo not drawn),i,i,nt,i,nt,?
Cc1ccc(N2CN=c3s/c(=C\c4cccnc4)c(=O)n3C2)cc1,i,i,i,i,i,i
O=c1c2ccccc2c(=O)n(-c2ccccc2)n1-c1ccccc1,i,i,i,nt,i,nt
CCc1c(C)nc(SCC(=O)N2CCN(c3ccccc3)CC2)[nH]c1=O,i,i,i,i,i,i
COC(=O)c1[nH]c2cc(C)ccc2c1NC(=O)CN1CCCc2ccccc21,i,?,i,44.7µM,i,?
COc1ccc(-c2cc(=O)oc3c(C)c(OC(C)C(=O)NCc4ccccn4)ccc23)cc1 (stereo not drawn),i,i,i,i,i,i[12.7 µM]
SMILES,HP1b binding inh,JMJD2A Tudor,PLK1 PBD inh,BAZ2B inh,PI5P4K alpha inh,G9a block
COc1ccc(NC2c3ncccc3C(=O)N2Cc2ccccc2)c(OC)c1 (stereo not drawn),i,25.1µM,i,?,nt,12.6µM
CC1=CC(=O)c2c(O)ccc(O)c2C1=O,nt,nt,nt,3.5µM,nt,i
Cc1cccc(C)c1NC(=O)COC(=O)CSc1nnc(N)s1,i,i,i,i,i,i
O=S(=O)(Cc1ccccc1)Nc1ccccc1,i,i,i,i,i,nt
CN1CCCN(Cc2ccccc2C(F)(F)F)CC1,?,0.708µM,i,50.1µM,i,?
Cc1cc(=O)[nH]c(N/N=C/c2c(O)n(-c3ccccc3)c(=O)c3ccccc23)n1,i,?,i,40µM,?,?
COc1ccc(-n2ccn3c(CCC(=O)N4CCN(c5cccc(C)c5C)CC4)nnc3c2=O)cc1,i,i,i,i,i,nt
CCOc1cc(CNC(=O)NC2COc3ccc(OC)cc3C2)cc(OCC)c1OCC (stereo not drawn),i,i,nt,i,nt,i
Cc1ccc(C)c(N2CCN(C(=O)CS(=O)(=O)c3cccc4nsnc34)CC2)c1,i,i,nt,?,nt,i
CCc1ccc(C(O)(c2ccccc2OC)C(CN2CCOCC2)c2ccccc2)cc1 (stereo not drawn),i,i,i,nt,i,45µM
COCCN1CCn2c(nc3cc([N+](=O)[O-])ccc32)C1,i,i[11.4 µM],i,i,i,35µM
CCN(C(=O)CSc1nc2ccc([N+](=O)[O-])cc2s1)c1c(N)n(Cc2ccccc2)c(=O)[nH]c1=O,i,i,i,nt,i,nt
Cc1occc(=O)c1OCc1c(F)cccc1Cl,i,i,21µM,i,i,i
O=C(N/N=C\c1ccc([N+](=O)[O-])o1)C1COc2ccccc2O1 (stereo not drawn),i,i,i,i,i,56µM
CN(C)c1ccc(NC(=O)Nc2ccc3c(c2)c(=O)n(C)n3Cc2ccc(Cl)cc2)cc1,nt,nt,i,nt,?,nt
CC(Sc1nc(N)cc(=O)[nH]1)C(=O)Nc1sc2c(c1C#N)CCCC2 (stereo not drawn),i,i[11.4 µM],i,i,i,i
CC(C)c1ccc(CC(=O)N2CCC2(C)C(=O)NS(=O)(=O)c2cccc(OC(F)F)c2)cc1 (stereo not drawn),nt,nt,i,nt,i,nt
CSc1ccc(/C=N/Nc2cccc(C(=O)O)c2)cc1,10µM,4µM,12µM,8.9µM,-99,4µM
CCOC(=O)c1cc2ccccc2n1C1CCN(C)CC1,nt,nt,i,nt,i,nt
N#Cc1ccc(C(=O)OCc2cccc(S(=O)(=O)N3CCOCC3)c2)cc1,i,?,i,i,i,14µM
COC(=O)c1ccc(NN=Nc2ccc(C)cc2)cc1,79.4µM,31.6µM,?,?,i,7.94µM
Cc1ccc(C)n1-c1cc(S(=O)(=O)N2CCOCC2)ccc1N1CCCC1,i,79.4µM,i,i,nt,?
COc1ccc(C2=CC(c3ccc(OC)c(OC)c3)n3nnnc3N2)c(OC)c1 (stereo not drawn),i,?,i,i,i,50µM
O=C1C=C(O)c2cccc(O)c2C1=O,i,?,i,?,?,i
CN(C)c1ccc(/C=C2/C[N+](C)(C)C/C(=C/c3ccc(N(C)C)cc3)C2=O)cc1,39.8µM,39.8µM,i,nt,i,nt
NC(=O)CC(NC(=O)c1ccccc1)c1ccc(N2CCN(c3ccccn3)CC2)c([N+](=O)[O-])c1 (stereo not drawn),i,i,i,i,i,79.4µM
